Results from PubChem BioAssay.
“And” between values parts separate entries of the source, which are not always exact repeats. Equal values may be shown once. The source made the active and inactive calls. Unless noted, no rule for the calls is given here.

Assays:
[1] = stimulators of nuclear beta-catenin in C2C12, primary screen, imaging, WNT3A-conditioned medium, mouse C2C12, NPC library (AID 1117326; in the data active = nuclear beta-catenin stimulation mostly above about 4.2%, no sharp cut-off; inactive = mostly below about 10%); conditions: stronger effect = higher value
[2] = stimulators of insulin release from INS-1E, primary screen, cell-based, 5 mM glucose, NPC library (AID 1117329;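 active = compound raises insulin release from rat beta cells at 5 mM glucose, no numeric limit stated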); conditions: rat INS-1E insulin secretion, at 10 µM, stronger effect = higher value
[3] = glucagon-like peptide 1 release enhancers, primary assay, NCI-H716 cell line, NPC library (AID 1117341;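 active = compound raises GLP1 secretion from the human gut endocrine cells, with no numeric limit stated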); conditions: NCI-H716 cells, at 10 µM, stronger effect = higher value
[4] = polyglutamine-triggered caspase-3 activation inhibitors, cell-based (AID 1583); conditions: polyglutamine-induced caspase-3 activation, cell assay; stronger effect = higher value;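 tested at 10 µM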
[5] = hESC survival regulators, cell-based (AID 493140); conditions: human embryonic stem cell survival screen; stronger effect = higher value;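 also: cells exposed to compounds for four days before counting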
[6] = growth inhibition of GSK3B-pretreated HCT116 cells – cell-based, CellTiter-Glo, 0.2 to 20 µM (AID 1117336;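 active = compounds lowering colon cancer cell viability after pretreatment blocking the GSK3B kinase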); conditions: HCT116 viability after GSK3B inhibitor, at 20 µM, stronger effect = higher value
[7] = inhibition of endothelial tube formation, primary screen, imaging, VEGF stimulated, CD31 staining, tube area, NPC library (AID 1117340;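 active = compound that reduces growth-factor-driven endothelial tube area in a mixed cell culture, no cutoff stated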); conditions: VEGF-stimulated ADSC/ECFC co-culture, at 10 µM, stronger effect = higher value
[8] = HCT116 colon cancer cell growth inhibition, primary screen, CellTiter-Glo luminescence, NPC library (AID 1117342;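 active = compounds that lower survival of HCT116 colon cancer cells in the luminescence readout, no numeric limit stated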); conditions: at 20 µM (top of the series)
[9] = CellTiter-Glo luminescent readout of SW480 viability loss, NPC library primary (AID 1117343;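 active = compounds that lower viability of the colon cancer cells in the luminescence readout, with no numeric limit stated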); conditions: CellTiter-Glo luminescence; at 20 µM (top of the series) unless noted
[10] = decreased DLD-1 cellular survival, CellTiter-Glo luminescent readout, NPC compound collection, primary HTS (AID 1117346;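 active = compounds that lower survival of DLD-1 colon cancer cells in the luminescence readout, no cutoff given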); conditions: DLD-1 viability, CellTiter-Glo luminescence; at 20 µM (top of the series)
[11] = biological target: 6-phosphogluconate dehydrogenase, decarboxylating (Homo sapiens) (UniProt P52209); experiment: 6PGD enzyme inhibitors, primary screen, biochemical, human, recombinant enzyme, NADPH absorbance (AID 1159550;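 active = at least 20% inhibition of 6-phosphogluconate dehydrogenase activity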); conditions: recombinant 6PGD, NADPH absorbance 341 nm; at 10 µM; stronger effect = higher value
Sequence of 6-phosphogluconate dehydrogenase, decarboxylating (Homo sapiens) (P52209 whole entry, looked up): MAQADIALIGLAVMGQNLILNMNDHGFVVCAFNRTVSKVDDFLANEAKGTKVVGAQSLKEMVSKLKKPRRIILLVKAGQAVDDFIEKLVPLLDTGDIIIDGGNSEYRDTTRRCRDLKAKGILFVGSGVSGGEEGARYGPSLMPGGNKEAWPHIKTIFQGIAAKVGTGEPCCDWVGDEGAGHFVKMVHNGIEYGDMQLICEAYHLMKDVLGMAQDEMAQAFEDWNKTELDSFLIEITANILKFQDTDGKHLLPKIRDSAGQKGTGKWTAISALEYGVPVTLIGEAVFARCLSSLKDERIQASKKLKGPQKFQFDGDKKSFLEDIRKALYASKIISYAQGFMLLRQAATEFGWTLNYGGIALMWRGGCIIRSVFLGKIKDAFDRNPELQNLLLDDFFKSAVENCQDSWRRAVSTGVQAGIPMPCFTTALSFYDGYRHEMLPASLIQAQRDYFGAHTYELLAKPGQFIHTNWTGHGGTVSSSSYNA

[12] = modulation of C. elegans fzo-1 (AID 1259413);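 also: fzo-1 mutant C. elegans worms in liquid wells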; conditions: C. elegans fzo-1 modulator screen, mean read-out; stronger effect = higher value
[13] = differential killing of epithelial or mesenchymal cells, primary screen, imaging, PC-3E GFP, TEM4-18 mCherry, co-culture (AID 1345086;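 active = compounds killing one labelled cell type while sparing the other, by normalised counts and ratio limits, not self-fluorescent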;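 as to all read-outs here: cells exposed to compound for 72 h before imaging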;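 as to red/green cell ratio (normalised): normalised mesenchymal count divided by normalised epithelial count so high means epithelial killing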); conditions: imaging cell counts, at 1 µM; for red/green cell ratio (normalised): actives lie on both sides, counts scaled to control wells, 1 = unselective
[14] = survival rescue of mitochondrial mutant cells in low glucose, primary screen, MELAS cybrids, Rieske KO mouse fibroblasts, CellTiter-Glo (AID 1508586;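 active = mean z-score across replicates of 1.96 or higher in either the MELAS or the Rieske mutant cell line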;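 also: z relative to plate mean and SD of compound and empty wells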)
[15] = biological target: NAD(+) hydrolase SARM1 (Homo sapiens) (UniProt Q6SZW1); experiment: SARM1 TIR NADase inhibitors, cell lysate, NAD-Glo luminescence (AID 1508614;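 active = compound whose remaining NAD level is above about 45 nM, limit read from the data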;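 also: higher remaining NAD means stronger inhibition of SARM1 NADase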); conditions: SAM-TIR HEK293T lysate NADase, at 1 µM, stronger effect = higher value
Sequence of NAD(+) hydrolase SARM1 (Homo sapiens) (Q6SZW1 whole entry, looked up, the tested form may be a part): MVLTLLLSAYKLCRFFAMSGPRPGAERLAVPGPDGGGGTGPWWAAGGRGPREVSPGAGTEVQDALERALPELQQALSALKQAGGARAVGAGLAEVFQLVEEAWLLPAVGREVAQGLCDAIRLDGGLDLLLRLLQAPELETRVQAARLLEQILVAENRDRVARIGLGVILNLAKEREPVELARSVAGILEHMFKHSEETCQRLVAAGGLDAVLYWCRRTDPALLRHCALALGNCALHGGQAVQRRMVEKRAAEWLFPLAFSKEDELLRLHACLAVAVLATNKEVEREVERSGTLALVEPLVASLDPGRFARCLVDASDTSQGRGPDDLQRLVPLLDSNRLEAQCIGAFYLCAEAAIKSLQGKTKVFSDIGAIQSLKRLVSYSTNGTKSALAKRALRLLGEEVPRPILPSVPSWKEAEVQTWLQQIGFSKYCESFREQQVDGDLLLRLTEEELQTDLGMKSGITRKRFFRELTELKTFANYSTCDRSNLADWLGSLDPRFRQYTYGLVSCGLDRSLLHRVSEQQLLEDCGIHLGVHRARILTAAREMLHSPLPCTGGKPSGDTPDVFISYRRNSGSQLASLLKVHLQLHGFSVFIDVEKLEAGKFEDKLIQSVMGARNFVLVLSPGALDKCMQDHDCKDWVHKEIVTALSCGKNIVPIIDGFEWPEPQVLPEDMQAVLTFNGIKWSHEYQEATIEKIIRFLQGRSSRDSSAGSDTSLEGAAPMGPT

[16] = biological target: Mitogen-activated protein kinase 7 (Homo sapiens) (UniProt Q13164); experiment: ERK5 transactivation activators in reporter cells, primary screen, cell-based, HTS (AID 1508626;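 active = luciferase signal above three times the same-plate solvent-only control wells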;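 also: luciferase driven by Gal4-ERK5 fusion binding five Gal4 sites before minimal TATA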); conditions: HeLa Gal4-ERK5 transactivation, 18 h, at 5 µM, stronger effect = higher value
Sequence of Mitogen-activated protein kinase 7 (Homo sapiens) (Q13164 whole entry, looked up, the tested form may be a part): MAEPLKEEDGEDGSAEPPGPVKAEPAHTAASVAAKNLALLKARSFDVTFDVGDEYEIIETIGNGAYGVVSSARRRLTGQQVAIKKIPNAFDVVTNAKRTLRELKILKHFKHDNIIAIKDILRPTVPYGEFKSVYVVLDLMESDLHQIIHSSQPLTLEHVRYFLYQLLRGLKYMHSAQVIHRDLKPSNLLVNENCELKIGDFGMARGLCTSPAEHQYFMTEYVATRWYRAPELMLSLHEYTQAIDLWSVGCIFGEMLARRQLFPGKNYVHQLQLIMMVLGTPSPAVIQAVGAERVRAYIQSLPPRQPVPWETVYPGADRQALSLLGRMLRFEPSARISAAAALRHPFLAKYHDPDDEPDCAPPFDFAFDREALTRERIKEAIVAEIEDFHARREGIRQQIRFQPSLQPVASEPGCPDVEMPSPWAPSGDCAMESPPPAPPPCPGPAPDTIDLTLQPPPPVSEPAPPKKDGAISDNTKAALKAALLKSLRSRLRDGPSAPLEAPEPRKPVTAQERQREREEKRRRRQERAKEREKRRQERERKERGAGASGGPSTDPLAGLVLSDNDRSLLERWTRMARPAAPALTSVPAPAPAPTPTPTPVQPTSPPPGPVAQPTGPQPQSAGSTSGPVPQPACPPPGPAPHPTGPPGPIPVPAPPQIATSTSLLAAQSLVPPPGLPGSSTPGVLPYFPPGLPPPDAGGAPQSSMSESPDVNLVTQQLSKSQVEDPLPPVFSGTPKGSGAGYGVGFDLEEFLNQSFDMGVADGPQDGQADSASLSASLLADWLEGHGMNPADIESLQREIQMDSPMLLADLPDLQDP

[17] = viability rescue of complex I mutant cybrids, primary screen, cell-based, galactose medium, ATP luminescence (AID 1645843;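 active = z-score of at least 1.8 in each of two replicates, scored against plate mean and spread of sample wells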;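 also: positive z means more ATP and so rescue of galactose-driven cybrid death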); conditions: complex I mutant cybrid cells, 72 h, stronger effect = higher value
[18] = sensitizers of A549 cells to miR-34 induction, primary screen, imaging, A549 dox-inducible miR-34, nuclei and caspase counts (AID 1347080;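 active = compounds whose cell count with miR-34 switched on is under 0.7 times the count with it off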); conditions: A549 miR-34 inducible, Hoechst nuclei count, 48 h
[19] = liver-stage malaria parasite growth inhibition, primary screen, cell-based, HepG2, luciferase luminescence, HepG2 viability (AID 624349; in the data active = parasite load remaining mostly below about 12%, no sharp cut-off; inactive = mostly above about 10%;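 also: 100% = mean of DMSO negative control wells on the same plate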); conditions: P. berghei liver stage in HepG2, luciferase luminescence, concentration not given here; parasite load remaining: stronger effect = lower value; viability: measured here: HepG2 viability without parasites
[20] = measured here: epithelial PC-3E GFP cell survival
[21] = measured here: mesenchymal TEM4-18 mCherry cell survival
[22] = MELAS cybrid survival, CellTiter-Glo 48 h, stronger effect = higher value
[23] = Rieske KO mouse fibroblast survival, CellTiter-Glo 72 h
[24] = stronger effect = lower value, cell number ratio, induced over uninduced
[25] = measured here: relative caspase fold change +Dox/-Dox
[26] = measured here: total cells with miR-34 induction, stronger effect = lower value
[27] = measured here: total cells without miR-34 induction

Compound: CCCCCCCCCCCCCCCCCCOP(=O)([O-])OC1CC[N+](C)(C)CC1
- nuclear beta-catenin stimulation ([1]; at 10 µM): -0.8% (inactive)
- nuclear beta-catenin stimulation ([1]; stimulation, at 2 µM): -1%
- insulin secretion stimulation [2]: 0.3% (inactive)
- GLP1 secretion stimulation [3]: 0.4% (inactive)

Compound: CCC=CCC=CCC=CCCCCCCCC(=O)O
- nuclear beta-catenin stimulation ([1]; at 10 µM): -0.2% (inactive)
- nuclear beta-catenin stimulation ([1]; stimulation, at 2 µM): 0%
- insulin secretion stimulation [2]: 2.65% (inactive)
- GLP1 secretion stimulation [3]: 12.4% (inactive)

Compound: CC(CC=O)CCCC(C)(C)O (stereo not given)
- nuclear beta-catenin stimulation ([1]; at 10 µM): 0.5% (inactive)
- nuclear beta-catenin stimulation ([1]; stimulation, at 2 µM): -1.3%
- insulin secretion stimulation [2]: 0.85% (inactive)
- GLP1 secretion stimulation [3]: 3.1% (inactive)

Compound: C[S+](CC[C@H](N)C(=O)O)C[C@H]1O[C@@H](n2cnc3c(N)ncnc32)[C@H](O)[C@H]1O (stereo not given in full)
- nuclear beta-catenin stimulation ([1]; at 10 µM): 0.8% (inactive)
- nuclear beta-catenin stimulation ([1]; stimulation, at 2 µM): 1.9%
- insulin secretion stimulation [2]: 1.55% (inactive)
- GLP1 secretion stimulation [3]: -0.4% (inactive)

Compound: COC(=O)C1=C(C)NC(C)=C(C(=O)OCCN(C)Cc2ccccc2)C1c1cccc([N+](=O)[O-])c1 (stereo not given)
- inhibition [4]: 5.3%
- survival [5]: 2.33 (inactive)
- insulin secretion stimulation [2]: 2.9% (inactive)
- viability decrease [6]: 91.4% (active)
- tube area decrease [7]: 14.2% (inactive)
- GLP1 secretion stimulation [3]: -2.4% (inactive)
- inhibition of viability [8]: 104% (active)
- viability decrease (inhibition) [9]: 126% (active)
- viability decrease (inhibition) [10]: 84.9% (active)
- inhibition [11]: -13.8% (inactive)
- mean signal [12]: 246 (inactive)
- red/green cell ratio (normalised) [13]: 0.81 (inactive)
- normalised cell number [13, 20]: 1.09
- normalised cell number [13, 21]: 0.89
- z-score [14, 22]: -0.48 (inactive) and -0.0308 (inactive) and 0.219 (inactive)
- z-score [14, 23]: -0.154 and -0.712 and 0.12
- remaining NAD [15]: 10 nM (inactive)
- luciferase signal [16]: 48 AU (inactive)
- z-score [17]: -1.29 (inactive) and -1.5 (inactive) and 0.665 (inactive)

Compound: COCCOCC(OC)OC
- nuclear beta-catenin stimulation ([1]; at 10 µM): 1.2% (inactive)
- nuclear beta-catenin stimulation ([1]; stimulation, at 2 µM): 10.8%
- viability decrease [6]: 0.6% (inactive)
- inhibition of viability [8]: 12.5% (inactive)
- viability decrease (inhibition) [9]: -8.8% (inactive)
- viability decrease (inhibition) [10]: 6.9% (inactive)

Compound: CC12CCC(CC1)C(C)(C)O2
- inhibition [4]: 20.8%
- nuclear beta-catenin stimulation ([1]; at 10 µM): 1.8% (inactive)
- nuclear beta-catenin stimulation ([1]; stimulation, at 2 µM): 17.2%
- viability decrease [6]: 4.1% (inactive)
- inhibition of viability [8]: 7.2% (inactive)
- viability decrease (inhibition) [9]: 5% (inactive)
- viability decrease (inhibition) [10]: 4.4% (inactive)
- inhibition [11]: -15.6% (inactive)
- red/green cell ratio (normalised) [13]: 0.83 (inactive)
- normalised cell number [13, 20]: 1.13
- normalised cell number [13, 21]: 0.94
- remaining NAD [15]: 10 nM (inactive)

Compound: C[C@@H](C1=C(CCN(C)C)Cc2ccccc21)c1ccccn1
- nuclear beta-catenin stimulation ([1]; at 10 µM): -0.2% (inactive)
- nuclear beta-catenin stimulation ([1]; stimulation, at 2 µM): 8.1%
- viability decrease [6]: 37.5% (inactive)
- inhibition of viability [8]: -11.9% (inactive)
- viability decrease (inhibition) [9]: 63.6% (active)
- viability decrease (inhibition) [10]: -48.2% (inactive)
- fold change [18, 24]: 0.916 (inactive)
- fold change [18, 25]: 0.633
- cell count [18, 26]: 7800
- cell count [18, 27]: 8520
- z-score [17]: -0.445 (inactive)

Compound: COCCCOc1ccnc(CS(=O)c2nc3ccccc3[nH]2)c1C (stereo not given)
- parasite load remaining [19]: 32% (inactive) and 56.4% (inactive)
- viability [19]: 108% and 71%
- nuclear beta-catenin stimulation ([1]; at 10 µM): 0% (inactive)
- nuclear beta-catenin stimulation ([1]; stimulation, at 2 µM): 9.8%
- viability decrease [6]: 32.7% (inactive)
- inhibition of viability [8]: 20.2% (inactive)
- viability decrease (inhibition) [9]: 4.6% (inactive)
- viability decrease (inhibition) [10]: -10.8% (inactive)
- mean signal [12]: 232 (inactive)
- red/green cell ratio (normalised) [13]: 0.79 (inactive)
- normalised cell number [13, 20]: 1.16
- normalised cell number [13, 21]: 0.91
- fold change [18, 24]: 0.932 (inactive) and 0.863 (inactive)
- fold change [18, 25]: 1.16 and 3.79
- cell count [18, 26]: 9170 and 10700
- cell count [18, 27]: 9840 and 12400
- remaining NAD [15]: 10 nM (inactive)
- luciferase signal [16]: 200 AU (inactive)
- z-score [17]: -0.225 (inactive)

Compound: CN1CCN(C2=Nc3cc(Cl)ccc3Nc3ccccc32)CC1
- inhibition [4]: -23.8%
- survival [5]: 15.2 (inactive)
- insulin secretion stimulation [2]: 3.6% (inactive)
- viability decrease [6]: 17.2% (inactive)
- tube area decrease [7]: -0.2% (inactive)
- GLP1 secretion stimulation [3]: 7.2% (inactive)
- inhibition of viability [8]: 63% (active)
- viability decrease (inhibition) [9]: 66.6% (active)
- viability decrease (inhibition) [10]: 14.1% (inactive)
- inhibition [11]: -3.75% (inactive)
- mean signal [12]: 262 (inactive)
- red/green cell ratio (normalised) [13]: 1.04 (inactive)
- normalised cell number [13, 20]: 1.09
- normalised cell number [13, 21]: 1.14
- z-score [14, 22]: -1.17 (inactive) and -0.401 (inactive) and 0.405 (inactive)
- z-score [14, 23]: 0.276 and 0.587
- remaining NAD [15]: 10 nM (inactive)
- luciferase signal [16]: 24 AU (inactive)

Compound: COc1c2occc2cc2ccc(=O)oc12
- inhibition [4]: 18.6%
- survival [5]: 5.42 (inactive)
- insulin secretion stimulation [2]: 1.9% (inactive)
- viability decrease [6]: -33.7% (inactive)
- tube area decrease [7]: 3.8% (inactive)
- GLP1 secretion stimulation [3]: 2% (inactive)
- inhibition of viability [8]: 8.3% (inactive)
- viability decrease (inhibition) [9]: 26.9% (inactive)
- viability decrease (inhibition) [10]: 8.4% (inactive)
- inhibition [11]: 3.81% (inactive)
- mean signal [12]: 248 (inactive)
- red/green cell ratio (normalised) [13]: 1.15 (inactive)
- normalised cell number [13, 20]: 0.84
- normalised cell number [13, 21]: 0.96
- z-score [14, 22]: -0.203 (inactive)
- z-score [14, 23]: -0.0388
- remaining NAD [15]: 10 nM (inactive)
- luciferase signal [16]: 24 AU (inactive)
- z-score [17]: 0.975 (inactive)

Compound: CC(C)(C)NCC(O)c1ccc(O)c(CO)c1 (stereo not given)
- inhibition [4]: -4.84%
- survival [5]: 26.5 (inactive)
- insulin secretion stimulation [2]: 1.1% (inactive)
- viability decrease [6]: -1.7% (inactive)
- tube area decrease [7]: -7.8% (inactive)
- GLP1 secretion stimulation [3]: -1.8% (inactive)
- inhibition of viability [8]: -1.7% (active)
- viability decrease (inhibition) [9]: -5.2% (inactive)
- viability decrease (inhibition) [10]: -10% (inactive)
- inhibition [11]: 0.167% (inactive)
- mean signal [12]: 230 (inactive)
- red/green cell ratio (normalised) [13]: 0.85 (inactive)
- normalised cell number [13, 20]: 1.18
- normalised cell number [13, 21]: 1
- z-score [14, 22]: 0.679 (inactive) and -0.995 (inactive)
- z-score [14, 23]: 0.164 and -0.427
- remaining NAD [15]: 10 nM (inactive)
- luciferase signal [16]: 32 AU (inactive)
- z-score [17]: 0.105 (inactive) and 0.825 (inactive) and 0.82 (inactive)

Compound: CN/C(=C\[N+](=O)[O-])NCCSCc1ccc(CN(C)C)o1
- inhibition [4]: 6.1%
- survival [5]: 19.6 (inactive)
- insulin secretion stimulation [2]: -1% (inactive)
- viability decrease [6]: -7.5% (inactive)
- tube area decrease [7]: 7% (inactive)
- GLP1 secretion stimulation [3]: -1.4% (inactive)
- inhibition of viability [8]: 2.23% (inactive)
- viability decrease (inhibition) [9]: -25.8% (inactive)
- viability decrease (inhibition) [10]: -22.7% (inactive)
- inhibition [11]: -3.38% (inactive)
- mean signal [12]: 267 (inactive)
- red/green cell ratio (normalised) [13]: 1.01 (inactive)
- normalised cell number [13, 20]: 1.03
- normalised cell number [13, 21]: 1.04
- fold change [18, 24]: 0.934 (inactive) and 0.989 (inactive) and 0.926 (inactive)
- fold change [18, 25]: 0.757 and 2.23 and 4.08
- cell count [18, 26]: 10600 and 10300 and 12000
- cell count [18, 27]: 11300 and 10400 and 13000
- remaining NAD [15]: 10 nM (inactive)
- luciferase signal [16]: 28 AU (inactive)
- z-score [17]: 0.37 (inactive) and -0.285 (inactive)
